TGFb SMAD3 inh = TGF-b pathway inhibition; HepG2 CAGA-GFP TGF-b/SMAD3 reporter, GFP fluorescence, 18 h; TGF-beta stimulated, 500 pg/mL final; Potency, µM (doses to about 46.1 µM), for the others: top-dose activity, negative = inhibition, most hits filed as inhibitors; 410,000 compounds, 1.2% hits; also: potency is read from the fitted curve at half-maximal effect; % is scaled to controls: 0 for no effect and ±100 for the full control effect; nearly all actives have a fitted effect of over 65% in size
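HEPG2 CAGA-GFP cells (1000/well, DMEM with 1% FBS) were pre-incubated 2 h at 37 degrees C, given compound by pin tool, then stimulated with TGF-beta at 500 pg/mL final for 18 h before per-cell GFP fluorescence imaging.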
IL-1B inflam inh = inflammasome signaling inhibition, IL-1 beta readout; activity change, % at 57.5 µM; THP-1 LPS/ATP IL-1B secretion, AlphaLISA, 16 h; active compounds read low; AID 743279; 360,000 compounds, 4.7% hits; in the data active = activity change below about -50%; inconclusive = mostly about -30% to -49%; also: % is scaled to controls: 0 for no effect and ±100 for the full control effect
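Secreted IL-1B measured by AlphaLISA bead assay after 16 h compound exposure of THP-1 cells; compounds (final up to 57.5 uM) added 1 h before LPS (250 ng/mL) and ATP (1.25 mM) stimulation; lower signal means less secretion.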
HepG2 tox = counter-screen for TGF-b inhibitors: cytotoxicity in HepG2 cells; 410,000 compounds, 0.76% hits; HepG2 CAGA-GFP viability, ATP luminescence, 18 h; AID 588856; Potency, µM (highest dose often 46.1 µM), without a hit: at the top dose activity change, negative = cytotoxicity, usual class: cytotoxic; also: potency is read from the fitted curve at half-maximal effect
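HepG2 CAGA-GFP cells (1000/well, DMEM with 1% FBS) received compound, then TGF-beta at 500 pg/mL final, and were incubated 18 hours at 37 degrees C. Viability was read by CellTiter-Glo luminescence. Media-only wells were set as complete cell-killing and DMSO as no toxicity.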
S-ASM inh = human S-ASM enzyme inhibition; placental ASM, HMU-PC fluorogenic substrate, 60 min; 340,000 compounds, 0.006% hits; Potency, µM (highest dose often 57.5 µM), for inactives: top-dose activity change, negative = inhibition, usual class: inhibitors; also: potency is read from the fitted curve at half-maximal effect
Target sequence (P17405 47-631 limits assumed): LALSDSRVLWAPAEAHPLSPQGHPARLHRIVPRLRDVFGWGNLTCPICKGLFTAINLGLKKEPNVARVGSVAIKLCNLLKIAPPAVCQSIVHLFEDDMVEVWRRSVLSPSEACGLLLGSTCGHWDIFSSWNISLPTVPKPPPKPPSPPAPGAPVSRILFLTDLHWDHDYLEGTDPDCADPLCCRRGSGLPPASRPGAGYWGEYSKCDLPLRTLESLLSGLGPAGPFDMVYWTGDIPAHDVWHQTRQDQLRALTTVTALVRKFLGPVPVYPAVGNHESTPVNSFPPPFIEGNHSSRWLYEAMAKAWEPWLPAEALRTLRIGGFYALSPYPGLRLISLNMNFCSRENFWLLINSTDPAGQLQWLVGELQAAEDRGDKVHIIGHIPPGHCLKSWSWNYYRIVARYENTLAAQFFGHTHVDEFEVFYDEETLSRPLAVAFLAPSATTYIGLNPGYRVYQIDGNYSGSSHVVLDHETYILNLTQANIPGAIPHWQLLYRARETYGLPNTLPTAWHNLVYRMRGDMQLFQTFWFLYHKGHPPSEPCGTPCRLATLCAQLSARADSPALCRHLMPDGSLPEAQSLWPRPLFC
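Fluorogenic HMU-PC substrate (9 uM final) is turned over by placental ASM in 60 min at 37 C after a 10 min compound preincubation. Reaction ended by alkaline stop (pH 10), with fluorescence read at 386/447 nm.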
TDP1 cell CPT = DT40-hTDP1 cell growth loss with CPT. chicken DT40 Tdp1-/-;hTDP1 cells + 20 nM CPT, ATP luminescence, 48 h. Potency, µM (doses to about 46.2 µM), without a hit: at the highest dose activity change, negative = growth inhibition, most hits filed as inhibitors. 420,000 compounds, 12% hits; also: potency is read from the fitted curve at half-maximal effect; % is scaled to controls: 0 for no effect and ±100 for the full control effect; nearly all actives have a fitted effect of over 55% in size
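Chicken DT40 Tdp1-/- cells stably complemented with human TDP1 were seeded at 400 cells/well in medium containing 20 nM camptothecin, exposed to pin-transferred compounds, and grown at 37 °C for at least 48 hr. Viability was read as ATP luminescence.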
TDP1 cell noCPT = qHTS for Inhibitors of human tyrosyl-DNA phosphodiesterase 1 (TDP1): qHTS in cells in absence of CPT; DT40 Tdp1-/- hTDP1 cells, no CPT, ATP luminescence, 48 h; Potency, µM (top dose mostly 46.2 µM), without a hit: at the top dose activity change, negative = growth inhibition, hits mostly inhibitors; 420,000 compounds, 15% hits; also: potency is read from the fitted curve at half-maximal effect; % is scaled to controls: 0 for no effect and ±100 for the full control effect; nearly all actives have a fitted effect of over 55% in size
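DT40 Tdp1-/-;hTDP1 cells, no CPT (DMSO vehicle only), 400 cells/well; compounds pin-transferred; ≥48 hr, 37 °C; CellTiter-Glo 30 min RT dark, luminescence read.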
Numbers without * were called inactive; i = inactive; u = inconclusive; x = no result shown; ! = not active in a repeat. Shown are actives, neighbours in structure and some others; about 19% of the full set was active somewhere. Unless noted, calls follow the shape of the dose curve; as a rule, active = well fitted curve in the direction sought with a large enough effect; inconclusive = small, poorly fitted or top-dose-only effect, or another doubt; inactive = no such curve, though single readings can be large; an effect the other way counts as inactive or inconclusive.

SMILES | TGFb SMAD3 inh | IL-1B inflam inh | HepG2 tox | S-ASM inh | TDP1 cell CPT | TDP1 cell noCPT
CCCCN(C=O)c1c(CC)nc2ccc(C(=O)NCCN(C)C)cn12 | 21% | -9 | -17% | x | -16% | -5%
CCN(C(=O)COC(=O)c1cc(-c2cccs2)nc2ccccc12)C1CCS(=O)(=O)C1 (configuration not stated) | 2% | -54* | -7% | i | -4% | -15%
O=C(CCCCn1c(=O)[nH]c2ccccc2c1=O)NCCC1=CCCCC1 | -6% | 3 | -13% | 0% | -4% | -30%
COc1ccccc1N(CC(=O)NCc1ccccc1)S(=O)(=O)c1cccs1 | -1% | 36 | -3% | x | u | u
CC(C)(CNC(=O)CNC(=O)c1ccccc1F)N1CCOCC1 | -5% | -2 | 2% | 3% | -1% | -1%
CCN(CC)CCN(Cc1cc2ccc(C)cc2[nH]c1=O)C(=O)Nc1ccc(Cl)cc1 | 3% | -15 | 5% | -9% | u | u
Cc1ccc(Nc2cc(C)nn2-c2nc(C)cc(C)n2)cc1 | -9% | -28 | -14% | -13% | 5.8µM* | 5.8µM*
CSc1nc2ccc(NC(=O)c3c(-c4ccccc4)noc3C)cc2s1 | -21% | -65* | -7% | -12% | -3% | u
CCOC(=O)C1CCN(S(=O)(=O)c2ccc3c(c2)NC(=O)C(C)C(=O)N3)CC1 (configuration not stated) | -25% | 41 | -20% | 2% | -12% | 23µM*!
Fc1ccccc1N1CCN(C2CCCN(Cc3ccccc3C(F)(F)F)C2)CC1 (configuration not stated) | -20% | 29 | -22% | -1% | u | u
CCOc1ccc(Nc2nc(C)c(NC(=O)c3cccc(OC)c3)c(Nc3ccc(OCC)cc3)n2)cc1 | u | x | -17% | x | 1.5µM* | 2.3µM*
O=C(Nc1nc(-c2ccccn2)cs1)c1ccc(-c2ccccc2F)o1 | 14µM* | 94 | -89% | -14% | 5.8µM* | 10µM*
COc1ccc(/C=N/NC(=O)C(=O)Nc2ccccn2)cc1OC | 6% | 31 | -4% | -2% | 15% | -14%
O=C(O)COc1ccccc1-c1ccccc1 | 0% | -1 | 0% | 8% | 4% | 8%
O=C(/C=C/c1ccc(OCCCF)cc1)N1CCOCC1 | -7% | -21 | 0% | 2% | -1% | 2%
CN(C1=C(NC(=O)c2ccccc2)C(=O)c2ccccc2C1=O)C1CCS(=O)(=O)C1 (configuration not stated) | 18µM* | u | 18µM* | -10% | 2.6µM* | 2.6µM*
CC(C)c1ccccc1NC(=O)c1ccc2ncsc2c1 | -12% | -15 | -4% | 6% | -6% | -7%
Cc1ccc(OCC(=O)N(Cc2nc(-c3ccccc3)no2)C(C)C)cc1C | u | x | -29% | x | u | u
CCOC(=O)c1c(C)[nH]c(C(=O)OCC(=O)NC(C)(C)C)c1C | -4% | -10 | -15% | 2% | u | 18µM*
CCC(C)N(C)Cc1cccc(C2(O)CCN(S(=O)(=O)c3ccc(F)c(C)c3)CC2)c1 (configuration not stated) | 12% | -23 | -15% | x | 18µM* | 18µM*
CCOC(=O)c1ccc(NC(=S)N(CCCN2CCCC2)Cc2ccco2)cc1 | 8% | -67* | -21% | 0% | u | u
CCCc1nnc(NC(=O)c2c(O)c3cccc4c3n(c2=O)CCC4)s1 | 9% | x | 4% | x | 3.5µM* | 0.79µM*
CN(CC(=O)Nc1cccc(F)c1)C(=O)CCCc1nc2ccccc2c(=O)[nH]1 | 5% | 12 | 3% | x | u | -5%
C=CCn1c(=O)c(C(=O)NCc2ccc(Cl)cc2)c(O)c2ccccc21 | -1% | 49 | -3% | -3% | u | 23µM*
CCN(CC)CCNC(=O)c1cc(-c2cccnc2)nc2ccc(S(=O)(=O)N3CCC(C)CC3)cc12 | -1% | -99* | -8% | -5% | u | u
SMILES | TGFb SMAD3 inh | IL-1B inflam inh | HepG2 tox | S-ASM inh | TDP1 cell CPT | TDP1 cell noCPT
C=CCOc1ccc(CN(C)C(=O)C2CCCO2)cc1 (configuration not stated) | -1% | 36 | -4% | 3% | 2% | u
O=C(CSc1nc2ccccc2s1)N1N=C(c2cccs2)CC1c1ccc(F)cc1 (configuration not stated) | -4% | -7 | 1% | -10% | u | u
Cc1nc2ccc(NC(=O)c3ccco3)cc2s1 | -6% | -9 | -22% | 2% | 3% | -3%
O=C(CSC1CCCCC1)Nc1nccs1 | -13% | 4 | 7% | 0% | -8% | -20%
CCCCN(CC)CCNC(=O)c1cc2c(-c3ccc(Cl)cc3)nn(C)c2s1 | u | -97* | 20µM*! | -15% | u | u
CC1(NC(=O)C2CCN(C(=O)Nc3ccccc3)CC2)CCS(=O)(=O)C1 (configuration not stated) | 1% | 34 | 16% | -1% | -1% | -8%
CCOc1ccc2ccccc2c1C1NC(=O)N(C)C(C)=C1C(=O)OCCOC (configuration not stated) | 2% | 7 | 1% | -4% | -29% | u
O=C(CNC(=O)c1[nH]cnc1C(=O)NC(c1ccccc1)c1ccccc1)OCc1ccccc1 | -9% | -8 | -5% | -12% | u | -11%
COc1ccc(CCNC(=O)c2oc(=O)c3ccccc3c2-c2ccccc2)cc1OC | -17% | x | -32% | x | u | u
CCNc1cc2c(cc1O)CCC1C2CCC2(C)C(O)CCC12 (configuration not stated) | u | -101* | -4% | -2% | 7.3µM* | 23µM*
COc1ccc(Br)cc1CNC(=O)c1ccc(-n2c(C)cc3c2CCC(C)C3)cc1 (configuration not stated) | -21% | x | -23% | x | 23µM* | 18µM*

High-throughput results (PubChem BioAssay)
